Here are results for 54 compounds from ChEMBL document CHEMBL4513216, “Probing the Open Global Health Chemical Diversity Library for Multistage-Active Starting Points for Next-Generation Antimalarials” (ACS Infect Dis, 2020).

In all, about 69,000 compounds went through this assay and about 8,600 (12%) showed an effect of 50% or more. The sample as a whole holds a higher share of strong results than the screen did.

The subject of the assay is Plasmodium berghei. As to the kind of experiment: Screen against P. berghei liver stage (PbLuc), transformed with Luciferase, at 10uM. The conditions noted are these: tested at 10 uM. The class given is functional, HepG2.
On to `Cc1ccsc1CNC(=O)CCc1c(C)nc2cc(O)nn2c1C`, for which the INHIBITION worked out at 40.2%.

Consider `COc1cc(OC)c(C2SCC(=O)Nc3n[nH]cc32)cc1OC` (centres undefined), for which the INHIBITION is listed as 26.8%.

`CCc1nc2c(N3CCC4(CC3)CNC(=O)C4)ncnc2o1`: the INHIBITION is 9.91%.

With `CCCc1nc(N2CCCN(c3ncccn3)CC2)c2cnn(C)c2n1`, the INHIBITION is on record as 30.9%.

On to `Cc1nc(C)n(CC2CCCN(c3ncnc4[nH]ccc34)C2)n1` (centres undefined), for which the INHIBITION is 5.13%.

Regarding `CC(C)CN1CCCC1c1ccc(C(=O)Nc2ccc3[nH]nnc3c2)s1` (centres undefined), the INHIBITION was determined as 51.1%.

In the case of `COCC(=O)N1CCCCC1c1ccnc(Nc2cnccn2)n1` (centres undefined), the INHIBITION is given as -26.2%.

Regarding `CCCn1nc2c(cc1=O)CN(CCS(C)(=O)=O)CC2`, the INHIBITION is on record as 70.1%.

On to `COc1ccc2c(ccn2CCC(=O)Nc2n[nH]c(C(C)C)n2)c1`, for which the INHIBITION is on record as -45.5%.

As for `CC(C)CN1C[C@@H]2C[C@H](C(=O)NC3CCC3)[C@H](C1)O2`, the INHIBITION turned out to be 31.5%.

In the case of `CCc1nnc(Nc2cc(C)nc(C3CCN(c4cnccn4)C3)n2)s1` (centres undefined), the INHIBITION came out at 32.3%.

Regarding `Cc1occc1C(=O)N(CCN(C)C)Cc1ccccn1`, the INHIBITION was 51.3%.

On to `COc1c(C2CC(=O)Nc3[nH]ncc32)cc2c(c1OC)OCO2` (centres undefined), for which the INHIBITION stood at 7.38%.

Regarding `O=C(C1CC1)N1CCC2(CCN(Cc3cccc(F)c3)CC2)CC1`, the INHIBITION was found to be -13.4%.

Consider `COC1COC2(CCN(CC3CC3)CC2)C1` (centres undefined), for which the INHIBITION amounted to 15.8%.

For `O=c1c2c[nH]c(N3CCOCC3)nc-2cn1C1CCS(=O)(=O)C1` (centres undefined), the INHIBITION is given as 24%.

Take `Cc1ccc(O)c(C(=O)N2CCCC2CC(=O)c2cnn(C)c2)c1` (centres undefined): the INHIBITION is on record as 50.2%.

On to `O=C(c1ccc(F)cc1Cl)N1CCC(Nc2cccnn2)CC1`, for which the INHIBITION came out at 41.4%.

As for `O=S(=O)(NCC1CCN(c2cnccn2)CC1)C1CC1`, the INHIBITION is listed as 27.5%.

As to `CC(=O)NCCc1ccc(S(=O)(=O)N(C)C(C)CC(C)C)s1` (centres undefined), the INHIBITION came to 68.2%.

On to `Cn1nc(COc2cccnc2)c2c1CCN(CC1CC1)C2`, for which the INHIBITION was found to be 61.1%.

`Cn1c(C2CC2)nc2cc(NC(=O)C3CC=CC3)ccc21`: the INHIBITION turned out to be -22.4%.

Take `O=C1CCCN1Cc1nnc2n1CCN(Cc1ccccn1)CC2`: the INHIBITION is recorded as -30.7%.

In the case of `CC(C)CNC(=O)c1c(-n2cnnn2)sc2c1CCC2`, the INHIBITION is given as 14.2%.

Take `CC(C)N1CCOC(CC(=O)N2CC(c3ccncc3)C2)C1` (centres undefined): the INHIBITION stood at 31.2%.

As to `NC(=O)C1CCN(C(=O)Cn2ccc3cc(Br)ccc32)CC1`, the INHIBITION is recorded as 30.6%.

As to `Cc1nnsc1CN1C[C@@H]2CC[C@H]1CN(Cc1ccccc1)C2`, the INHIBITION came to 46.4%.

With `O=C1[C@H]2CN(Cc3nccs3)C[C@H]2CN1c1ccsc1`, the INHIBITION was determined as 32.4%.

As to `Cc1nn(CCN2CCSCC2)cc1CNCC1CC1`, the INHIBITION stood at -22%.

With `O=c1c2cccc(Cl)c2ncn1C1CCNC1` (centres undefined), the INHIBITION came to 56.3%.

Turning to `CCn1cc(NC(=O)C2CCC(=O)N2Cc2ccco2)cn1` (centres undefined), the INHIBITION is reported as 20.4%.

Take `O=C(Nc1cccnc1)[C@H]1C[C@H]2CN(S(=O)(=O)C3CC3)C[C@@H]1O2`: the INHIBITION is reported as 48.6%.

Take `FC(F)(F)Cn1ccnc1CNCC1CCCN1c1cccnn1` (centres undefined): the INHIBITION is -2.53%.

On to `CN1Cc2cnn(CC3CCCC3)c2C(COCC2CC2)C1` (centres undefined), for which the INHIBITION amounted to 26.3%.

In the case of `COc1cccc(-n2cc3[nH]c(=O)n(Cc4cccc(F)c4)n3c2=O)c1`, the INHIBITION is given as 36.3%.

For the compound `Cc1cnn(C2CCCN(C(=O)c3cn4ccccc4n3)C2)c1` (centres undefined), the INHIBITION is listed as 22.3%.

`CN(Cc1ccn[nH]1)C(=O)CCC(=O)NC1CCCC1`: the INHIBITION stood at 31.2%.

On to `OCCCNC1CCc2cc3c(cc21)OCCO3` (centres undefined), for which the INHIBITION is on record as -56.6%.

On to `COCCN1CCN(Cc2cccnc2)[C@H]2CS(=O)(=O)C[C@H]21`, for which the INHIBITION is 43%.

`Fc1cccc(CN2CCC(c3n[nH]c4ncccc34)CC2)c1F`: the INHIBITION is listed as 42.6%.

Turning to `CCN1CC(C(=O)N2CCN(c3nsc4ccccc34)CC2)CCC1=O` (centres undefined), the INHIBITION came to 33.9%.

As for `c1cc(CNCc2ccnc(N3CCCC3)c2)c2c(c1)OCO2`, the INHIBITION is given as -17.2%.

With `CCC(=O)Nc1ccc(OCC(=O)N(C)C(C)c2ccon2)cc1` (centres undefined), the INHIBITION amounted to 10.7%.

With `Cc1cc(C)n(CCCNc2ncnc3c2NC(=O)CN3)n1`, the INHIBITION worked out at 57.3%.

Take `Cc1ocnc1C(=O)N1CCN(CCOc2ccccc2)CC1`: the INHIBITION is reported as 37.6%.

As to `O=C(COc1cccc(F)c1)N1C[C@@H](O)[C@H](N2CCOCC2)C1`, the INHIBITION was 32.3%.

Consider `Cc1nn(C)c(C)c1C(C)NCc1ccsc1` (centres undefined), for which the INHIBITION was -14.5%.

As for `Cc1nnc(N2CCCC3(CN(c4cccc(F)c4)CCO3)C2)o1` (centres undefined), the INHIBITION is 33%.

Regarding `O=C(O)c1nnn(-c2ccc(Cl)c(C(F)(F)F)c2)c1-c1ccncc1`, the INHIBITION is listed as -5.59%.

For `O=C(NC1CCN(C2CC2)CC1)c1cc(Cl)ccc1-n1cnnn1`, the INHIBITION is on record as 62.8%.

On to `COc1ccc(CN2CCn3cc(Cn4cccn4)nc3C2)cc1`, for which the INHIBITION was found to be 7.9%.

Turning to `c1cnnc(N2CCCC(NCc3ccncc3)C2)c1` (centres undefined), the INHIBITION amounted to 30.8%.

In the case of `CCSCCOC(=O)CCCc1ccc2c(c1)CC(=O)N2`, the INHIBITION is 54.9%.

Turning to `Cc1ccccc1N1CC2(CCN(S(=O)(=O)c3cccs3)C2)CC1=O` (centres undefined), the INHIBITION is reported as 35.7%.
